Experimental data: PubChem BioAssay AID1159580 (chemical genetic matrix, 2015)
Several values for one entry are separate records, joined by “and”; a condition that tells them apart may be missing. Identical values can stand only once. In all, about 5,500 compounds went through this assay and about 2,000 (36%) were called active. Another 18% or so got no clear call; they are omitted. Rule as the data show it: active = normalized growth mostly below about 0.91 (no sharp cut-off); inconclusive = no clear call, values can overlap the other calls; inactive = mostly above about 0.92. The list shows a part of the results.

Test: chemical genetic growth profiling, strain panel (AID 1159580);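 also: tested at 20 µM; growth read once vehicle control cultures reached saturation at 30 °C; 1 = growth at the plate median or of vehicle wells; lower values mean less growth of the strain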
Settings: S. cerevisiae deletion strains, growth OD

Measured: normalized growth

C[C@]12CCC(=O)C=C1C=CC1C2CC[C@@]2(C)C1CC[C@@]2(O)CCC(=O)O (stereo partly specified)
inactive: locus YAL013W, strain DEP1, active compounds read low 1 | locus YAL021C, strain ccr4, active compounds read low 1.02 | locus YAL026C, strain drs2, active compounds read low 1.01 | locus YAL030W, strain snc1, active compounds read low 1.02 | locus YBL061C, strain skt5, active compounds read low 1.03 | locus YBR009C, strain hhf1, active compounds read low 0.997 | locus YBR021W, strain FUR4, active compounds read low 0.985 | locus YBR023C, strain chs3, active compounds read low 1.02 | locus YBR171W, strain sec66, active compounds read low 1.03 | locus YBR229C, strain ROT2, active compounds read low 0.991 | locus YBR231C, strain swc5, active compounds read low 1.01 | locus YBR279W, strain paf1, active compounds read low 1.03 | locus YCL011C, strain gbp2, active compounds read low 1.03 | locus YCL016C, strain dcc1, active compounds read low 1.01 | locus YCL029C, strain bik1, active compounds read low 0.963 | locus YCL069W, strain vba3, active compounds read low 1.04 | locus YCR088W, strain abp1, active compounds read low 1.03 | locus YDL005C, strain med2, active compounds read low 1.03 | locus YDL035C, strain GPR1, active compounds read low 1.02 | locus YDL040C, strain nat1, active compounds read low 1.04 | locus YDL074C, strain BRE1, active compounds read low 0.969 | locus YDL101C, strain DUN1, active compounds read low 0.982 | locus YDL134C, strain PPH21, active compounds read low 0.99 | locus YDL185W, strain tfp1, active compounds read low 0.982 | locus YDL192W, strain arf1, active compounds read low 0.997 | locus YDR001C, strain nth1, active compounds read low 1.01 | locus YDR069C, strain doa4, active compounds read low 1.01 | locus YDR101C, strain arx1, active compounds read low 0.98 | locus YDR137W, strain rgp1, active compounds read low 0.986 | locus YDR150W, strain NUM1, active compounds read low 1 | locus YDR159W, strain sac3, active compounds read low 0.982 | locus YDR162C, strain NBP2, active compounds read low 1 | locus YDR195W, strain ref2 1.02 | locus YDR297W, strain sur2, active compounds read low 1.02 | locus YDR318W, strain mcm21, active compounds read low 0.986 | locus YDR334W, strain swr1, active compounds read low 1.04 | locus YDR335W, strain msn5, active compounds read low 1.03 | locus YDR388W, active compounds read low 0.988 | locus YDR392W, strain spt3, active compounds read low 0.978 | locus YDR502C, strain sam2, active compounds read low 0.989 | locus YEL003W, strain gim4, active compounds read low 1.02 | locus YEL037C, strain rad23, active compounds read low 1.04 | locus YEL061C, strain CIN8 (second series), active compounds read low 1.02 | locus YEL061C, strain CIN8, active compounds read low 0.999 | locus YER015W, strain faa2, active compounds read low 1.04 | locus YER016W, strain bim1, active compounds read low 1 | locus YER110C, active compounds read low 0.986 | locus YER111C, strain swi4, active compounds read low 1.03 | locus YER155C, strain BEM2 (second series), active compounds read low 1.02 | locus YER155C, strain BEM2, active compounds read low 0.986 | locus YER167W, strain BCK2, active compounds read low 1.01 | locus YFR010W, strain ubp6, active compounds read low 1.04 | locus YGL078C, strain dbp3, active compounds read low 0.983 | locus YGL086W, strain mad1, active compounds read low 1 | locus YGL167C, strain pmr1, active compounds read low 1.02 | locus YGL173C, strain kem1, active compounds read low 1.01 | locus YGL227W, strain vid30, active compounds read low 1.01 | locus YGL240W, strain doc1, active compounds read low 0.968 | locus YGL248W, strain PDE1, active compounds read low 0.994 | locus YGL253W, strain hxk2, active compounds read low 1.03 | locus YGR078C, strain PAC10, active compounds read low 0.987 | locus YGR135W, strain pre9, active compounds read low 0.988 | locus YGR229C, strain SMI1, active compounds read low 1.03 | locus YGR252W, strain gcn5, active compounds read low 1.07 | locus YHR013C, strain ard1, active compounds read low 1.02 | locus YHR027C, strain rpn1, active compounds read low 1.02 | locus YHR030C, strain SLT2, active compounds read low 0.996 and 1.06 | locus YHR079C, strain IRE1 (second series), active compounds read low 0.991 | locus YHR079C, strain IRE1, active compounds read low 1.08 | locus YHR094C, strain hxt1, active compounds read low 0.993 | locus YHR129C, strain ARP1, active compounds read low 0.986 | locus YHR142W, strain chs7, active compounds read low 1.05 | locus YHR200W, strain rpn10, active compounds read low 0.984 | locus YIL066C, strain RNR3, active compounds read low 0.982 | locus YIL073C, strain SPO22, active compounds read low 0.975 | locus YIL125W, strain kgd1, active compounds read low 1.01 | locus YIR030C, strain dcg1, active compounds read low 0.991 | locus YJL092W, strain hpr5, active compounds read low 1.03 | locus YJL095W, strain BCK1 (second series), active compounds read low 1.03 | locus YJL095W, strain BCK1, active compounds read low 0.956 and 1.05 | locus YJL115W, strain asf1, active compounds read low 1.03 | locus YJL129C, strain trk1, active compounds read low 1.06 | locus YJL134W, strain LCB3, active compounds read low 0.997 | locus YJL154C, strain vps35, active compounds read low 1.01 | locus YJL164C, strain tpk1, active compounds read low 1.01 | locus YJL166W, strain qcr8, active compounds read low 0.996 | locus YJL168C, strain set2, active compounds read low 0.987 | locus YJL187C, strain SWE1 (second series), active compounds read low 0.971 | locus YJL187C, strain SWE1, active compounds read low 1.03 | locus YJR043C, strain POL32, active compounds read low 0.974 | locus YJR066W, strain TOR1, active compounds read low 0.976
